# Source: PubChem BioAssay (Tox21)
# Where “and” joins values, the source holds several entries; their conditions need not be identical. Equal values may be shown once. Results filed as inconclusive are left out. Where a call stands in place of a potency, no number is given. Some structures have more than one record in an assay (separate samples or runs), and their calls can disagree. Calls of active or inactive are those of the source. The call rests on the fitted dose curve; in most records, active means well fitted curve in the direction sought with a large enough effect in the repeat runs; inconclusive means weak or mixed curves; inactive means no such curve, though single readings can be large; an effect the other way counts as inactive or inconclusive.
# Columns and labels:
# [1] = Caspase-3/7 induction in HepG2 cells by small molecules, qHTS cell viability counter screen (AID 1346981); further: nearly all actives have a fitted effect of over 30% in size; further: potency means the concentration at half of the fitted maximal effect
# Outline: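 Treatment of HepG2 cells with DMSO-delivered compounds ran 16 hr at 37 C following a 5-hr pre-incubation of 2,000 cells/well. CellTiter-Fluor fluorescence, read after 1 hr, served as the viability measure in a qHTS format.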
# [2] = target: Nuclear receptor subfamily 1 group I member 2 (Homo sapiens) (UniProt O75469); experiment: Human pregnane X receptor (PXR) small molecule agonists, qHTS assay (AID 1346982); further: nearly all actives have a fitted effect of over 35% in size; further: potency means the concentration at half of the fitted maximal effect
# Outline: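 Stable HepG2 line reporting PXR-mediated CYP3A4 expression via luciferase. Treatment: 24 hr with compounds in DMSO at 37 C. Detection: ONE-Glo luminescence.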
# [3] = target: Nuclear receptor subfamily 1 group I member 2 (Rattus norvegicus) (UniProt Q9R1A7); experiment: Rat pregnane X receptor (rPXR) activation by small molecules, qHTS assay (AID 1346983); details: rPXR luciferase reporter cells, One-Glo luminescence, 24 h; max activation: stronger effect = higher value; further: nearly all actives have a fitted effect of over 20% in size; further: potency means the concentration at half of the fitted maximal effect
# Outline: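 Cell-based rPXR luciferase reporter assay, 2,000 cells per well, rested 5hr at 37 C before compound addition in DMSO, then 24 hr at 37 C. One-Glo reagent was added and luminescence read after 30 min at room temperature.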
# [4] = target: Nuclear receptor subfamily 1 group I member 2 (Homo sapiens) (UniProt O75469); experiment: CYP3A4 induction through human pregnane X receptor (PXR) by small molecules, qHTS assay (AID 1346984); further: nearly all actives have a fitted effect of over 40% in size
# Outline: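 After 24 h at 37C with compound, DPX-2 cells (HepG2, co-transfected PXR response element and CYP3A4 promoter-luciferase) got 3uM final P450-Glo Luciferin-IPA for 3 h; One-Glo luminescence followed.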
# [5] = target: Nuclear receptor subfamily 1 group I member 2 (Homo sapiens) (UniProt O75469); experiment: Human pregnane X receptor (PXR) activation by small molecules, qHTS assay (AID 1346985); further: nearly all actives have a fitted effect of over 40% in size; further: potency means the concentration at half of the fitted maximal effect
# Outline: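 DPX-2 cells (HepG2 co-transfected with a PXR response element and a CYP3A4-promoter luciferase construct) were seeded at 2,000 per well, rested 5 hr at 37C, then exposed to DMSO-dissolved compounds for 24 hr. Activation was read as luciferase luminescence.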
# [6] = target: Cytochrome P450 2D6 (Homo sapiens) (UniProt P10635); experiment: Cytochrome P450 Family 2 Subfamily D Member 6 (CYP2D6) small molecule antagonists: luciferase reporter qHTS assay (AID 1671196); further: nearly all actives have a fitted effect of over 50% in size; further: potency means the concentration at half of the fitted maximal effect
# Outline: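 Chemicals tested for interference with CYP2D6 activity; proluciferin substrate, NADPH regeneration, 1 h at room temperature, luminescent detection.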
# [7] = target: Cytochrome P450 2C9 (Homo sapiens) (UniProt P11712); experiment: Cytochrome P450 Family 2 Subfamily C Member 9 (CYP2C9) small molecule antagonists: luciferase reporter qHTS assay (AID 1671198); further: nearly all actives have a fitted effect of over 50% in size; further: potency means the concentration at half of the fitted maximal effect
# Outline: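 CYP2C9 activity was measured with a P450-Glo proluciferin substrate. Enzyme–substrate mix was held with compound for 10 min at room temperature, then NADPH regeneration solution was added for 1 h at 37C. Luciferin product was read as luminescence.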
# [8] = target: Cytochrome P450 1A2 (Homo sapiens) (UniProt P05177); experiment: Cytochrome P450 Family 1 Subfamily A Member 2 (CYP1A2) small molecule antagonists: luciferase reporter qHTS assay (AID 1671199); further: nearly all actives have a fitted effect of over 50% in size; further: potency means the concentration at half of the fitted maximal effect
# Outline: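 Read-out is luminescence from luciferin detection reagent (20 min) proportional to CYP1A2 activity; compounds in DMSO preincubated 10 min with enzyme and proluciferin substrate, then NADPH regeneration solution, 1 h, room temperature.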
# [9] = target: Voltage-gated inwardly rectifying potassium channel KCNH2 (Homo sapiens) (UniProt Q12809); experiment: Human Ether-a-go-go-Related Gene (hERG) channel small molecule antagonists: fluorescence cell-based qHTS assay (AID 1671200);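 further: hERG-expressing U2OS cells given a thallium stimulus after FluxOR II dye loading; series mostly up to about 77 µM; nearly all actives have a fitted effect of over 50% in size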
# Outline: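 Cell line hERG-U2OS; dye FluxOR II, 1 h RT dark; Tl+ stimulus; ex 480/em 540 nm, read each second for 2 min.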
# [10] = target: Cytochrome P450 3A4 (Homo sapiens) (UniProt P08684); experiment: Cytochrome P450 Family 3 Subfamily A Member 4 (CYP3A4) small molecule antagonists: luciferase reporter qHTS assay (AID 1671201); further: nearly all actives have a fitted effect of over 50% in size; further: potency means the concentration at half of the fitted maximal effect
# Outline: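 Room-temperature assay throughout: 10 min compound–enzyme/substrate preincubation, 1 h reaction after NADPH regeneration solution, 20 min detection. Luciferin formed from proluciferin substrate is quantified by luminescence.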
# [11] = target: Cytochrome P450 2C19 (Homo sapiens) (UniProt P33261); experiment: Cytochrome P450 Family 2 Subfamily C Member 19 (CYP2C19) small molecule antagonists: luciferase reporter qHTS assay (AID 1671197); further: nearly all actives have a fitted effect of over 65% in size; further: potency means the concentration at half of the fitted maximal effect
# Outline: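 P450-Glo CYP2C19 system: enzyme-substrate mix with compound 10 min at room temperature, then NADPH regeneration solution, 1 h at 37C. Proluciferin-to-luciferin conversion detected by luminescence after 20 min with detection reagent; ketoconazole as positive control.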
# Sequence of Cytochrome P450 3A4 (Homo sapiens) (P08684 whole entry, looked up): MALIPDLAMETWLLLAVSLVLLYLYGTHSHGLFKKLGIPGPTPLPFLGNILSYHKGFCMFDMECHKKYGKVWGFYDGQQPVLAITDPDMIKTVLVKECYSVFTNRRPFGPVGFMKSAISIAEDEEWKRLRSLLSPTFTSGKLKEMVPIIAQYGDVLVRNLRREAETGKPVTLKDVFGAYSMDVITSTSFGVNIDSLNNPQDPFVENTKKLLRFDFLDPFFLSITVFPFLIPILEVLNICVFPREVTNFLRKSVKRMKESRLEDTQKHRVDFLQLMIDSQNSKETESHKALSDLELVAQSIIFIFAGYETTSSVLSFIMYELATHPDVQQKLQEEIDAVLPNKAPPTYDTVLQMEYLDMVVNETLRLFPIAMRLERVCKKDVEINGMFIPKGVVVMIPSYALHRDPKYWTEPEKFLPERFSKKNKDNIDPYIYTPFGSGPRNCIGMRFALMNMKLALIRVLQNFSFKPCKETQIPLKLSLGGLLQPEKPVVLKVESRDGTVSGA
# Sequence of Nuclear receptor subfamily 1 group I member 2 (Homo sapiens) (O75469 whole entry, looked up): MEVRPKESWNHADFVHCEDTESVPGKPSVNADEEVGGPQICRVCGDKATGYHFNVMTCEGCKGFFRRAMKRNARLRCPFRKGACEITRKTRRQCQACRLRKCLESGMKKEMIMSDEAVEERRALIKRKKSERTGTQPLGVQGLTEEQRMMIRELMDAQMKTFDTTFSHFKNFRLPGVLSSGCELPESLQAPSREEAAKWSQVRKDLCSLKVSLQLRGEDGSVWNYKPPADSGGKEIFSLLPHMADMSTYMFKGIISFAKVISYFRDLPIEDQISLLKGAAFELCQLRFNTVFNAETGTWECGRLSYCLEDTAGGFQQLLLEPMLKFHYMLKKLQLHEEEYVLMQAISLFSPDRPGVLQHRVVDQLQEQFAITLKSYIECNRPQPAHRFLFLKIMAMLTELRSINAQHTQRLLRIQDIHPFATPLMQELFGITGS
# Sequence of Cytochrome P450 1A2 (Homo sapiens) (P05177 whole entry, looked up): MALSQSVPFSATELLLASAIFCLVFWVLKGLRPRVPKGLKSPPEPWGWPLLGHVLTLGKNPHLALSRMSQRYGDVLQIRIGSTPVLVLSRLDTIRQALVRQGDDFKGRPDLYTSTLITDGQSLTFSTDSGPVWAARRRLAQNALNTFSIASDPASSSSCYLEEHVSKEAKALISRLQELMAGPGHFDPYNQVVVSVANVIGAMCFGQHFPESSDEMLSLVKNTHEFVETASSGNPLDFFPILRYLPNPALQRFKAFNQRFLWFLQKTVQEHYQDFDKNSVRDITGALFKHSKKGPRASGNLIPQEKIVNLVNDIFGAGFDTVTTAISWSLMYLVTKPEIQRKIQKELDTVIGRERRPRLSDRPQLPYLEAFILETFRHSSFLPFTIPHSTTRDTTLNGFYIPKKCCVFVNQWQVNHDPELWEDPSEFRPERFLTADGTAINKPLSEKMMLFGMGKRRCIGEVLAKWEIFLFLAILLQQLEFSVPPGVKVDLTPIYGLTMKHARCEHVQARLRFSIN
# Sequence of Cytochrome P450 2C19 (Homo sapiens) (P33261 whole entry, looked up): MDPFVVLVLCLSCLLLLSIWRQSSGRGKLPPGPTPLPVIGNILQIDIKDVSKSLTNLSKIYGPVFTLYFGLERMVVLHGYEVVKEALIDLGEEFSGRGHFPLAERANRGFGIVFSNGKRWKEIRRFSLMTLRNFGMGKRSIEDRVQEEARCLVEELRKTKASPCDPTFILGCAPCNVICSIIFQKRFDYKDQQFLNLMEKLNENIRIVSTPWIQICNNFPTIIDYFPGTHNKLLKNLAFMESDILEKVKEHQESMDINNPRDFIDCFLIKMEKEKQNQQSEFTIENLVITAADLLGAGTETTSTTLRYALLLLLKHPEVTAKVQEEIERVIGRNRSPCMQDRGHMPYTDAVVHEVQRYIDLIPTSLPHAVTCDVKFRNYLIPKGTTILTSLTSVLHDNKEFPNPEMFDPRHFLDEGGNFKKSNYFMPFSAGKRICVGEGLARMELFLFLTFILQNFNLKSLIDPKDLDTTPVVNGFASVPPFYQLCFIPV
# Sequence of Cytochrome P450 2D6 (Homo sapiens) (P10635 whole entry, looked up): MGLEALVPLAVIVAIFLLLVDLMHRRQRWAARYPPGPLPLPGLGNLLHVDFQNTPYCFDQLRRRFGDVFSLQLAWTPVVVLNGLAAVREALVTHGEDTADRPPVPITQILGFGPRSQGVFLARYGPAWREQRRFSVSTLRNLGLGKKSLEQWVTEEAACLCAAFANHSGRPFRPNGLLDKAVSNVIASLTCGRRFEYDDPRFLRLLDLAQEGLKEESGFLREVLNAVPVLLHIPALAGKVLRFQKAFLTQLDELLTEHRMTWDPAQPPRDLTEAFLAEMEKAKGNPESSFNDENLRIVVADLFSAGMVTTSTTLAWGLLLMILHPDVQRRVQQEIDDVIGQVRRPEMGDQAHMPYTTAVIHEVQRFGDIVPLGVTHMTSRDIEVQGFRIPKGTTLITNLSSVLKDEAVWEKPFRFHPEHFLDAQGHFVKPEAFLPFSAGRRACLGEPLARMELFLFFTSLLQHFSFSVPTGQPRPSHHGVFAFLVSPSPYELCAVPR
# Sequence of Nuclear receptor subfamily 1 group I member 2 (Rattus norvegicus) (Q9R1A7 whole entry, looked up): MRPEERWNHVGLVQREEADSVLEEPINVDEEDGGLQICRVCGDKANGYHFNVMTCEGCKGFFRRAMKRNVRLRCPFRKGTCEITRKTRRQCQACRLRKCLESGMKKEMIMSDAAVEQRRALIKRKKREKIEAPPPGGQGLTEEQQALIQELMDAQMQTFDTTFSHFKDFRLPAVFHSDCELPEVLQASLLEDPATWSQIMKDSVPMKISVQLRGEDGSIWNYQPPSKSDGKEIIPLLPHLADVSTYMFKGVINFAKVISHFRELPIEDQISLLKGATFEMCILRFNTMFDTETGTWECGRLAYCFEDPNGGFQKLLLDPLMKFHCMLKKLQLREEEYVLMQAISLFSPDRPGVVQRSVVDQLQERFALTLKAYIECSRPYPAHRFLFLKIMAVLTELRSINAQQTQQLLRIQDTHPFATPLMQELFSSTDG
# Sequence of Cytochrome P450 2C9 (Homo sapiens) (P11712 whole entry, looked up): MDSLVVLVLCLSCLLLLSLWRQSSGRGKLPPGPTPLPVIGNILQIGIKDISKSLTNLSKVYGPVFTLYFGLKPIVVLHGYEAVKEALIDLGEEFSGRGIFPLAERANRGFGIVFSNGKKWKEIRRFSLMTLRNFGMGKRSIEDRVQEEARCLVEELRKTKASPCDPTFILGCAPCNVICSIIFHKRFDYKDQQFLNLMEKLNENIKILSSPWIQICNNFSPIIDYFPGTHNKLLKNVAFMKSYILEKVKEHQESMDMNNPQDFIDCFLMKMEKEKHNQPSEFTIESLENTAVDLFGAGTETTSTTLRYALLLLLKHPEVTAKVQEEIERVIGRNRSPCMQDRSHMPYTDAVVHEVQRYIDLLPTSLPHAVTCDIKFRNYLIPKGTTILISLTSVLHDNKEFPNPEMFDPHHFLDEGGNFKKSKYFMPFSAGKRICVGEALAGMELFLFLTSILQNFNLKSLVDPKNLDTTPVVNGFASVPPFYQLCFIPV
# Sequence of Voltage-gated inwardly rectifying potassium channel KCNH2 (Homo sapiens) (Q12809 whole entry, looked up): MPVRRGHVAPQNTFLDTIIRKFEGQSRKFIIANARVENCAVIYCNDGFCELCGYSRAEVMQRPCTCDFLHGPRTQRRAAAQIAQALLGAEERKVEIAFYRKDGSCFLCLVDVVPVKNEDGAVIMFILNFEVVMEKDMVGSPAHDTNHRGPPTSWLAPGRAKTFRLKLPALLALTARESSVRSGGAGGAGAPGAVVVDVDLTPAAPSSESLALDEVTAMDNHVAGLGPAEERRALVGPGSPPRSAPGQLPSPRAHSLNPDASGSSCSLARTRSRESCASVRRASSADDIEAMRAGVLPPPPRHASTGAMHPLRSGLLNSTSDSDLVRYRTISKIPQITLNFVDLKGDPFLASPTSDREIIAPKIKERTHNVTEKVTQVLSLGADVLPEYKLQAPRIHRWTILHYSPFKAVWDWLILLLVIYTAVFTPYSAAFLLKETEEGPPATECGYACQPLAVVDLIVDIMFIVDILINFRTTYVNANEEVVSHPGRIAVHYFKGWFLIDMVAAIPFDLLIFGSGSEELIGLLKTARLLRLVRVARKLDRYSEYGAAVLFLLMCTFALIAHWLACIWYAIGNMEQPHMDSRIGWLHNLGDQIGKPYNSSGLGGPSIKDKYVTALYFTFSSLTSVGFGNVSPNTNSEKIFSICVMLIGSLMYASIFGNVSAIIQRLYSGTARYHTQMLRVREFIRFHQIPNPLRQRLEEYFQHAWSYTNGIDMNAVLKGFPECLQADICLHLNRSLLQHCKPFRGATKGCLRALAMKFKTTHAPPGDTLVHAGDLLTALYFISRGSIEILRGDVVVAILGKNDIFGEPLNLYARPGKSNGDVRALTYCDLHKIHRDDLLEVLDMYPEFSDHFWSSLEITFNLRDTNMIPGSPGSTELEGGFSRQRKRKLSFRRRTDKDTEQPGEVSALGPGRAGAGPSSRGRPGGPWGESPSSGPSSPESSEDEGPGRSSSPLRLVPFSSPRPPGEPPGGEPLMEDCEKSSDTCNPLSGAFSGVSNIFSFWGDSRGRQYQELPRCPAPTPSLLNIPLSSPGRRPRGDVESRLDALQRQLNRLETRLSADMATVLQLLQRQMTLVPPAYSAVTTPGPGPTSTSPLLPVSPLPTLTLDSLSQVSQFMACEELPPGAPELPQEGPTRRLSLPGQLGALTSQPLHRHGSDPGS
Structure (SMILES),Potency [1],Potency [2],max activation [3],outcome [4],Potency [5],Potency [6],Potency [7],Potency [8],outcome [9],Potency [10],Potency [11],Potency [3]
C=CCNC(N)=S,inactive,inactive,-2.6% (inactive),inactive,inactive,61.9 µM (active) and inactive,inactive,inactive,inactive,inactive,,
C#C[C@]1(O)CC[C@H]2[C@@H]3CCC4=CC(=O)CC[C@@H]4[C@H]3CC[C@@]21C,inactive,48.6 µM (active),-1% (inactive),,inactive,inactive,,,inactive,,5.03 µM (active) and 4.36 µM (active),
C/C=C1/CC2C=CC1C2 (stereo not given),inactive,inactive and 54.5 µM (active),,,,inactive,inactive and 39.9 µM (active),inactive,inactive,inactive and 31.7 µM (active),inactive,
CC(c1cc2ccccc2s1)N(O)C(N)=O (stereo not given),inactive,34.4 µM (active) and inactive,1.87% (inactive),inactive,inactive,inactive,71 µM (active),,inactive,20 µM (active),,
COS(C)(=O)=O,inactive,inactive,,,,inactive,inactive,inactive,inactive,inactive,inactive,
CCCCCCCCCCCCOCCO,inactive,61.1 µM (active) and inactive,,,,inactive,39.9 µM (active),31.7 µM (active) and 34.7 µM (active),inactive,inactive,25.2 µM (active) and inactive,
CCCCCCCCCCCCCCO,inactive,inactive,,,,inactive,inactive,22.4 µM (active),inactive,inactive,inactive,
C=C(C)C(=O)OCCOCCOCCOC(=O)C(=C)C,inactive,inactive,,,,20 µM (active) and inactive,40 µM (active),40 µM (active) and 28.3 µM (active),inactive,inactive,22.5 µM (active) and 31.7 µM (active),
CC[C@H](C)C(=O)O[C@H]1C[C@@H](C)C=C2C=C[C@H](C)[C@H](CC[C@@H]3C[C@@H](O)CC(=O)O3)[C@H]21,69.6 µM (active) and inactive,24.7 µM (active) and inactive,,,,36.1 µM (active) and inactive,,,,,,12.6 µM (active)
CCCCCC(N)=O,inactive,inactive,-0.768% (inactive),inactive,inactive,inactive,inactive,,inactive,inactive,,
CN(C)CCC(c1ccc(Cl)cc1)c1ccccn1 (stereo not given),inactive,,,,,,,,,,,
O=c1[nH]c(=O)n([C@H]2C[C@H](O)[C@@H](CO)O2)cc1Br,inactive,12.4 µM (active) and inactive,,inactive,inactive,inactive,inactive,40.6 µM (active) and inactive,inactive,inactive,,4.47 µM (active)
O=C(O)c1cc(O)c(O)c(O)c1,43.7 µM (active),inactive,-1.49% (inactive),inactive,inactive,inactive,,,inactive,inactive,,
O=C(O)CCCC[C@@H]1SC[C@@H]2NC(=O)N[C@@H]21,inactive,inactive,,,,inactive,inactive,inactive,inactive,inactive,inactive,
O=C(CC(C(=O)OC1CCCCC1)S(=O)(=O)O)OC1CCCCC1 (stereo not given),inactive,26.9 µM (active),,,,inactive,40.1 µM (active) and 35.1 µM (active),inactive,inactive,inactive,inactive,
CC1=CCC2CC1C2(C)C (stereo not given),inactive,inactive,-0.804% (inactive),inactive,inactive,inactive and 7.1 µM (active),inactive,,inactive,inactive,,
OC[C@H]1O[C@@](CO)(O[C@H]2O[C@H](CO)[C@@H](O)[C@H](O)[C@H]2O)[C@@H](O)[C@@H]1O,inactive,inactive and 27.3 µM (active),0.408% (inactive),inactive,inactive,inactive,inactive,inactive,inactive,inactive,,
CCCCC(CC)COC(=O)C(C#N)=C(c1ccccc1)c1ccccc1 (stereo not given),inactive,13.7 µM (active) and 10.6 µM (active),,,10 µM (active),5.03 µM (active) and 5.49 µM (active),2.83 µM (active) and 3.09 µM (active),,inactive,,7.1 µM (active),
